The campaign covered roughly 170,000 compounds. About 900 (0.53%) were called active.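 Rule for the calls: active = relative growth at most 50% at the other temperature and 20+ points below 30 °C, or under 10% at both; inactive = the rest, inconclusive results apart.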 Many of the other results were omitted from the sample, so actives are more common in it than they were.
Experiment: Staphylococcus aureus RN4220 growth blockers – two temperatures, LtaS inhibitor project, primary screen (AID 720641)
Conditions: S. aureus RN4220 growth, OD600, 20 h, 42 °C, stronger effect = lower value

## [C-]#[N+]c1ccc(Cl)cc1C(C)S(=O)(=O)c1ccc(C)cc1 (stereo not given)
  relative growth: 4.29% (active)
Measured here: growth at 30 °C
  relative growth: 7.07%

## Cc1cc(N2CCNCC2)nc(C)n1
  relative growth: 91.3% (inactive)
Measured here: growth at 30 °C
  relative growth: 82.9%

## CN1C(=O)C(C(=O)O)C2CC1Oc1ccccc12 (stereo not given)
  relative growth: 91.5% (inactive)
Measured here: growth at 30 °C
  relative growth: 72.8%

## O=C(Cn1cc(/C=C2/C(=O)NC(=O)N(Cc3ccco3)C2=O)c2ccccc21)NCC1CCCO1 (stereo not given)
  relative growth: 98.4% (inactive)
Measured here: growth at 30 °C
  relative growth: 86.3%

## CN(C)c1ccc(/C=C2/C(=O)C3CCN2CC3)cc1
  relative growth: 112% (inactive)
Measured here: growth at 30 °C
  relative growth: 95.5%

Reference: PubChem BioAssay AID720641 (ICCB-Longwood Screening Facility, Harvard Medical School, 2013)
